Pf growth 48h: P. falciparum growth inhibition at 48 hours (one generation); Potency, µM (series often up to 28.7 µM), inactives show top-dose activity change, negative = inhibition, actives largely listed as inhibitors; P. falciparum luciferase growth in erythrocytes, 48 h; hit rate 5.9% among 310,000; AID 504832; also: potency is read from the fitted curve at half-maximal effect; % is scaled to controls: 0 for no effect and ±100 for the full control effect
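Parasite viability was followed by luminescence of a genomically integrated firefly luciferase. Cultures held 0.1% parasitemia at 2% hematocrit (final), incubated under 5% CO2 at 37 C.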
Shiga inhibitor: Shiga toxin inhibition; Vero cells, Shiga toxin protein synthesis inhibition reporter; inhibition, % at 38.7 µM; hit rate 9.2% among 290,000; AID 2315; in the data active = inhibition mostly above about 28%, no sharp cut-off; inactive = mostly below about 43%; also: 0% is about no effect
HCMV inh: human cytomegalovirus inhibition. HFF cells, HCMV-luciferase reporter, 72 h; active compounds read low. activity change, negative = inhibition, % at 57.5 µM. hit rate 4.5% among 410,000; in the data active = activity change below about -60%; inconclusive = no clear call, values can overlap the other calls; inactive = above about -39%; also: % is scaled to controls: 0 for no effect and ±100 for the full control effect
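After 16 h attachment at 37C, HFF cells received test compound and HCMV-luciferase (1 PFU/cell); reporter luminescence read 72 h later, data normalized against buffer-only and known inhibitor Salinomycin.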
HCV inhibitor: HCV inhibition; Huh7.5.1 HCVcc-Cre infection, luciferase reporter, 44 h; Potency, µM (series often up to 41.8 µM), for the others: top-dose activity change, negative = inhibition, actives largely listed as inhibitors; hit rate 3.4% among 340,000; AID 651820; also: potency is read from the fitted curve at half-maximal effect; % is scaled to controls: 0 for no effect and ±100 for the full control effect
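After 44 h co-culture of compound, cells and HCVcc-Cre (~0.5 moi), substrate is added for 15 min at room temperature and luciferase measured over 15 sec. Cells were seeded at 1,000/well and pre-cultured 4 h.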
CHX counter: counter-screen hit for Shiga toxin inhibitors, cycloheximide | cell reporter, cycloheximide protein synthesis inhibition counterscreen | max response, % | hit rate 12% among 300,000 | AID 2314; in the data active = max response mostly above about 13%, no sharp cut-off; inactive = mostly below about 14%; also: read at 38.3 µM for the half of the compounds with a filed dose; 0% is about no effect
Pf growth 96h: P. falciparum growth inhibition at 96 hours; P. falciparum luciferase reporter growth, 96 h; hit rate 6.9% among 320,000; Potency, µM (highest dose often 28.7 µM), inactives show at the highest dose activity change, negative = inhibition, usual class: inhibitors; AID 504834; also: potency is read from the fitted curve at half-maximal effect; % is scaled to controls: 0 for no effect and ±100 for the full control effect
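Readout is luminescence from an integrated firefly luciferase in P. falciparum. Red cells, 2% hematocrit and 0.05% parasitemia final, were cultured with compound through two parasite generations (96 hours) at 37 C, 5% CO2.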
The depositor's hits bear a star; i = inactive; ? = inconclusive; . = not tested or not shown; + = active, no number. In the library only some 21% were active in any assay of this set; here they are far more common. Unless noted, calls follow the shape of the dose curve; as a rule, active = well fitted inhibition curve with a large enough effect; inconclusive = small, poorly fitted or top-dose-only effect, or another doubt; inactive = no such curve, though single readings can be large or run the other way.

SMILES	Pf growth 48h	Shiga inhibitor	HCMV inh	HCV inhibitor	CHX counter	Pf growth 96h
O=C(CN1CCN(Cc2ccccc2Cl)CC1)N/N=C/C=C\c1ccccc1[N+](=O)[O-]	5%	-12	.	?	-2	0%
CC1CCCCN1C(=O)CSc1nc2ncccc2[nH]1 (centres undefined)	15%	28	-34	19%	9	-20%
Cc1ccccc1-c1nc(CN2CCC(C(=O)NCCCN3CCCC3)CC2)c(C)o1	?	-4	-17	14µM*	-3	0%
COc1ccc(Nc2nc(-c3sc(C)nc3C)cs2)c(OC)c1	-8%	13	-15	?	8.8*	?
COc1cc(CCCN2C(N)=NC[C@H]2Cc2ccc(O)cc2)cc(OC)c1OC	8.3µM*	-5	-18	4%	-6	2.3µM*
CN(CCNC(=O)C1CCCN(c2ncnc3c2nc2n3CCCCC2)C1)Cc1ccccc1 (centres undefined)	-24%	-6	-12	-23%	-2	?
COc1ccc(S(=O)(=O)N(CC(=O)Nc2cccc(C(F)(F)F)c2)c2ccc(C)cc2)cc1	.	.	-36	.	.	.
CCN1C(=O)c2ccccc2S(=O)c2ccc(C(=O)N3CCN(c4ccccc4OC)CC3)cc21 (centres undefined)	.	.	19	.	.	.
Cn1c(=O)c2c(nc(N3CCCCC3)n2CCSc2nc3ccccc3s2)n(C)c1=O	1%	-10	-32	?	-2	5%
CCN1C(=O)c2ccccc2S(=O)c2ccc(C(=O)NCc3ccc(C(F)(F)F)cc3)cc21 (centres undefined)	.	.	5	.	.	.
O=C(NCCCN1CCOCC1)c1ccc(CSc2ccc(Cl)cc2)cc1	?	-7	-70*	?	-1	?
C(=N\Nc1nc2ccccc2[nH]1)/c1ccc2c(c1)OCCO2	?	36	-1	?	28*	?
CCOc1c(Cl)cc(C(=O)NCCN2CCCCC2)cc1Cl	?	1	9	10µM*	-4	54%
CCC(C)c1ccc(NC(=O)C2CCN(c3ccc(C(F)(F)F)cn3)CC2)cc1 (centres undefined)	?	-8	-60*	-13%	-2	?
O=C(Oc1cccc(Nc2ncnc3ccccc23)c1)c1cccnc1	?	16	1	3%	7	19%
Cc1ccc(CNC(=O)CSc2n[nH]c(-c3ccc(F)cc3)n2)cc1	.	.	21	.	.	.
Cc1ccccc1NC(=O)CCc1c(C)nn(-c2ccc(N3CCOCC3)nn2)c1C	?	28	+	19%	6	?
CCN1CCN(CC(=O)Nc2ccc(N(C)C)cc2)CC1	0%	3	15	-11%	3	-11%
CN1C[C@@H]2C(c3ccc(Cl)nc3)C3(c4cccnc4)CC2(C3)[C@H]1c1ccccc1 (some centres undefined)	10µM*	-1	-19	15%	9	10µM*
Cc1ccc(NC(=O)Cn2cc(C(F)(F)F)cc(Cl)c2=O)cc1S(=O)(=O)N1CCCCC1	?	.	6	?	.	?
CCOC(=O)Cn1nnc(-c2ccc([N+](=O)[O-])cc2)n1	22%	14	-31	19%	11*	-16%
Cc1ccccc1CCNC(=O)c1ccc(Cn2c(=O)c3cccn3c3cccnc32)cc1	.	.	-9	.	.	.
CCOC(=O)C(C)Oc1ccc(=O)n(-c2ccccc2)n1 (centres undefined)	-2%	-5	41	9%	-2	1.9µM*
CC(=O)c1cccc(NC(=O)N2CCC(NC(=O)C3CCCCC3)CC2)c1	-12%	23	-13	5%	-2	?
O=C(NCCc1ccccc1)c1cnc2ccccn2c1=O	325%	57*	66	0%	41*	453%
SMILES	Pf growth 48h	Shiga inhibitor	HCMV inh	HCV inhibitor	CHX counter	Pf growth 96h
Cc1cccc(NC(=O)c2cnc3n(c2=O)CCS3)c1	131%	17*	57	5%	21*	1%
CCCOC(=O)c1ccc(NC(=O)C2CCCO2)cc1 (centres undefined)	136%	66*	50	-15%	39*	-18%
COc1ccccc1Nc1sc(C(=O)c2ccc3c(c2)OCO3)c(N)c1S(=O)(=O)c1ccccc1	.	.	1	.	.	.
Cc1c(O)ccc(C(=O)COc2ccc(F)cc2)c1O	-62%	i	18	9%	38*	?
COc1ccc(CC(=O)NNC(=O)CSc2nc(C)c(C)c(=O)[nH]2)cc1	10%	-17	-7	8%	-4	?
CC1CCN(C(=O)C2CCC(CNS(=O)(=O)c3cccc4cccnc34)CC2)CC1 (centres undefined)	.	-8	-20	.	-2	9.3µM*
CCC(=O)N1CCCc2cc(S(=O)(=O)Nc3ccc(C)c(C)c3)ccc21	.	.	-17	.	.	.
CC(CNC(=O)Cn1cnc2c(NCc3ccccc3)ncnc21)c1ccccc1 (centres undefined)	.	.	-18	-6%	.	.
Cc1cc(C(=O)NNC(=S)Nc2ccccc2)nn1C	75%	61*	129	13%	14	87%
CC(C)(C)OC(=O)N1CCC(c2c(C(=O)NC3CCCCC3)cnn2-c2ccc(F)cc2F)CC1	.	.	0	.	.	.
COc1cc(/C=C/C(=O)OCC(=O)Nc2ccc(S(=O)(=O)N3CCCC3)cc2)ccc1O	?	16	-24	?	-2	9.3µM*
C=CCNC(=S)NNC(=O)c1csc(C)c1C	15%	13	?	5%	-4	?
BrC(=C\c1ccccc1)/C=N/Nc1nc(N2CCOCC2)nc(N2CCOCC2)n1	7.4µM*	-10	32	?	-3	?
COc1ccccc1CC(=O)Nc1sc2c(c1C(N)=O)CCCC2	?	-6	48	20µM*	-2	-29%
O=C1C(=O)N(CCN2CCOCC2)C(c2ccccn2)/C1=C(/O)c1ccccc1 (centres undefined)	18%	109*	-3	2%	30*	3%
CC(C(=O)Nc1ccc2c(c1)OCCO2)c1ccc([N+](=O)[O-])cc1 (centres undefined)	3.3µM*	-4	42	-21%	-2	21%
N#Cc1ccc(Oc2ccc(-c3cnc4ccccc4n3)cc2)cc1C#N	11%	36	0	?	12	444%
Cn1c(CCNC(=O)c2ccco2)nc2cc(NC(=O)c3ccccc3Cl)ccc21	-17%	60	-2	-13%	11	47%
N#C/C(=C\c1ccc(OCc2ccccc2)cc1)C(=O)Nc1nc2c(s1)CCN(Cc1ccccc1)C2	8.3µM*	4	-3	1%	20*	?
COCCn1c(SCc2csc(-c3ccccc3)n2)nc2ccccc21	-15%	12	?	?	8	12µM*
COC(=O)c1cc(NC(=O)CCc2c(C)nc3nc(C)nn3c2C)cc(C(=O)OC)c1	.	.	0	.	.	.

Screening data (PubChem)
